Consider 19 molecules from PubChem BioAssay (EPA / NIEHS).

Structures are written as SMILES. Inconclusive results are not listed. Activity calls are given as the source filed them. Rule for the calls: active = hit-call score of the fitted dose curve at least 0.9, where 1 is the maximum; inconclusive = response in the unintended direction; inactive = score below 0.9.

Sequence of human Caspase 5 (CASP5), CASP5 (gene 838) (P51878 whole entry, looked up): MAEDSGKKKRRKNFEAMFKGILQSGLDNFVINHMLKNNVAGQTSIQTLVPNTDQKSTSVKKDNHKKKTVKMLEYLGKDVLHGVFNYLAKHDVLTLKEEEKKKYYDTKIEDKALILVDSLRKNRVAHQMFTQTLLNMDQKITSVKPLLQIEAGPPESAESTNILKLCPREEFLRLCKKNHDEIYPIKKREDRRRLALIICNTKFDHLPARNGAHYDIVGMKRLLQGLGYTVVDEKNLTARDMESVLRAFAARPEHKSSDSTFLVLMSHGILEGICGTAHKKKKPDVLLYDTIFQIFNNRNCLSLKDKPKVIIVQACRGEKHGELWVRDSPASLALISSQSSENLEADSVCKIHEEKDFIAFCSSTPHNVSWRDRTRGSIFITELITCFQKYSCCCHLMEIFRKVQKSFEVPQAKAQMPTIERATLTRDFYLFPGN
Sequence of Caspase-3 (Homo sapiens) (P42574 whole entry, looked up): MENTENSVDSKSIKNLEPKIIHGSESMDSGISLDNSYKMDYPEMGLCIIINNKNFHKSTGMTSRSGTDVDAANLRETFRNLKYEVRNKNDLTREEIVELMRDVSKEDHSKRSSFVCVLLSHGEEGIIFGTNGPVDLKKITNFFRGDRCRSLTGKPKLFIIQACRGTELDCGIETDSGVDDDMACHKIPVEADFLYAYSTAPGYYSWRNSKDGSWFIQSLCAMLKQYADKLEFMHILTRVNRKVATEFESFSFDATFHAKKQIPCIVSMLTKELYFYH
Sequence of human AKT serine/threonine Kinase 1 (AKT1), AKT1 (gene 207) (P31749 whole entry, looked up): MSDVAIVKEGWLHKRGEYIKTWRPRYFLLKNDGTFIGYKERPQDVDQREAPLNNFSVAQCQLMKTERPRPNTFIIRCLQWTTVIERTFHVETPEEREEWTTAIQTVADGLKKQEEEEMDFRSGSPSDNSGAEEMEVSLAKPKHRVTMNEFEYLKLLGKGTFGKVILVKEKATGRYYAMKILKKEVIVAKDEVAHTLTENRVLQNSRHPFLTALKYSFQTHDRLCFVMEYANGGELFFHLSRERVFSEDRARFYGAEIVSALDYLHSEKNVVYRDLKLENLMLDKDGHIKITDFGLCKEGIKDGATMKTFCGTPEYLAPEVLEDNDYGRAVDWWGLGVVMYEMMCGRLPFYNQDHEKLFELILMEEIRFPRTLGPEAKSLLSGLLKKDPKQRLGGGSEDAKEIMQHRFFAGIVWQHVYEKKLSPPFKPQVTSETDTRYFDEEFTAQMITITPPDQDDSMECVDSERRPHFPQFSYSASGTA

The first experiment has as its target human Caspase 5 (CASP5), CASP5 (gene 838) (UniProt P51878). The experiment can be described thus: NVS_ENZ_hCASP5: NovaScreen (NVS) Enzymatic Assay for human Caspase 5 (CASP5) (AID 2283137). In short, it runs like this: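 Fluorescent substrate readout of CASP5 activity (loss-of-signal), measured 2 h post-dose. Protein expressed in E. coli. Primary screen duplicate at 25 uM; actives meeting threshold (e.g., 30% inhibition) rerun singleton, max 50 uM.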
As for `O=C1CCCCC1`, the result was inactive. On the same count and under the same terms, with `CCc1cc(C2=C(C(=O)O)N(c3ccccc3C(F)(F)F)S(=O)(=O)c3ccccc32)cc2c1OCO2` the entry was “inactive”. For `CCCCCCCCCCCCCCOS(=O)(=O)O`, the half-maximal activity concentration (AC50) was 2.27 µM (active). The same measure, in the same setting: the figure for `CCCCCCC(CCCCCCCCCCC(=O)OCC(COC(C)=O)OC(C)=O)OC(C)=O` (configuration not stated) is 13.7 µM (active). In the case of `Cn1cnc2c1c(=O)[nH]c(=O)n2C`, the molecule was called inactive. With `O=C1c2c(O)cccc2Cc2cccc(O)c21`, the AC50 was 0.235 µM (active). Regarding `O=Cc1ccccc1C=O`, the outcome was inactive.

A further experiment deals with human AKT serine/threonine Kinase 1 (AKT1), AKT1 (gene 207) (UniProt P31749). The experiment in a line: NVS_ENZ_hAKT1: NovaScreen (NVS) Enzymatic Assay for human AKT serine/threonine Kinase 1 (AKT1) (AID 2283138). In short, it runs like this:
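Fluorescence and mobility-shift readout of kinase activity, taken 1 h post-dosing in a cell-free format with recombinant protein. Primary screen at 25 uM in duplicate; hits (e.g. 30% inhibition) retested in concentration series topping at 50 uM.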
On to `CN(C)C(=O)NC1(c2ccccc2)CCN(CC[C@@]2(c3ccc(F)c(F)c3)CN(C(=O)c3ccccc3)CCO2)CC1`, for which the outcome was inactive. Same read-out and setting: the entry for `CCCC(=O)O` is “inactive”. `CCCCCCCCCCCCCCOS(=O)(=O)O`: the AC50 was 14.2 µM (active). As to `COc1ccc(OC(F)(F)F)cc1CN[C@H]1CCCN[C@H]1c1ccccc1`, the result was inactive.

As to `S=c1[nH]c2ccccc2s1`, the molecule was classed as inactive. Still for that read-out and setting: the entry for `O=C1c2c(O)cccc2Cc2cccc(O)c21` is “inactive”.

For the next experiment, the target named is Caspase-3 (Homo sapiens) (UniProt P42574). The experiment can be described thus: NVS_ENZ_hCASP3: NovaScreen (NVS) Enzymatic Assay for human Caspase 3 (CASP3) (AID 2283139). In short, it runs like this:
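Single-concentration screening at 25 uM in duplicate, with concentration-response follow-up to a 50 uM maximum for chemicals passing the threshold. Caspase-3 (human, E. coli-expressed) activity was read as substrate fluorescence after 1 h, with loss of signal relative to DMSO.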
`CN(C)C(=O)NC1(c2ccccc2)CCN(CC[C@@]2(c3ccc(F)c(F)c3)CN(C(=O)c3ccccc3)CCO2)CC1`: the outcome was inactive. Same read-out and setting: with `O=C1CCCCC1` the entry was “inactive”.

For the molecule `CCCCCCCC(=O)OC`, the molecule was classed as inactive.

On to `CC(=O)OC1CC(C)OC(C)O1` (configuration not stated), for which the molecule was classed as inactive. `O=C1c2c(O)cccc2Cc2cccc(O)c21`: the concentration at half-maximal activity (AC50) is 13.1 µM (active).

The target in another experiment is human Beta-secretase (BACE), BACE1 (gene 23621) (UniProt P56817). The experiment can be described thus: NVS_ENZ_hBACE: NovaScreen (NVS) Enzymatic Assay for human Beta-secretase (BACE) (AID 2283140).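 Note: hits are inhibitors that reduce fluorescent substrate signal versus DMSO.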 The method in brief: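 SF9-expressed enzyme, cell-free; fluorescent substrate readout after 1 h. Screened at 25 uM single concentration, duplicate; hits retested in concentration series. Activity relative to DMSO baseline, loss-of-signal.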
Sequence of human Beta-secretase (BACE), BACE1 (gene 23621) (P56817 whole entry, looked up): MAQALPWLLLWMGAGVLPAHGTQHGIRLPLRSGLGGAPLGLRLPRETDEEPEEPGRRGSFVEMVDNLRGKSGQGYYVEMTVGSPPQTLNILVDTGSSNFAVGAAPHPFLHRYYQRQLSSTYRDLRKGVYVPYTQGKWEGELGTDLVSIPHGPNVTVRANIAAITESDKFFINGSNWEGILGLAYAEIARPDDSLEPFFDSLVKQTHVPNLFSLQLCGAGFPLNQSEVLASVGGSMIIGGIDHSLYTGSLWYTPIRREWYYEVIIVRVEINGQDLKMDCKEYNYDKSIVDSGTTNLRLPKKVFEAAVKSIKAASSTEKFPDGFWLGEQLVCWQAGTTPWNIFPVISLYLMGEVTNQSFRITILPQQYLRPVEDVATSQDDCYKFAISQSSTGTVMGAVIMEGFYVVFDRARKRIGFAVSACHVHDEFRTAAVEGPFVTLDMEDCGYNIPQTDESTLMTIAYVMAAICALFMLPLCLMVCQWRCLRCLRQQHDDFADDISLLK
Take `CC(C)COC(=O)CCCCC(=O)OCC(C)C`: the AC50 was 36.1 µM (active). The same measure, in the same setting: with `CCN(CC)CCOc1ccc(C(=C(Cl)c2ccccc2)c2ccccc2)cc1` the figure was 14.7 µM (active).

Turning to `Cc1cc(SC2=C(O)C[C@@](CCc3ccc(N)cc3)(C(C)C)OC2=O)c(C(C)(C)C)cc1CO`, the call was inactive. Regarding `CCc1cc(C2=C(C(=O)O)N(c3ccccc3C(F)(F)F)S(=O)(=O)c3ccccc32)cc2c1OCO2`, the concentration at half-maximal activity (AC50) was 6.05 µM (active).

In the case of `CCCCCCCCCCCCCCOS(=O)(=O)O`, the half-maximal activity concentration (AC50) is 1.77 µM (active). In the case of `CN(C)CCCN1c2ccccc2Sc2ccc(Cl)cc21`, the call was inactive. The same measure, in the same setting: with `CCc1nc(N)nc(N)c1-c1ccc(Cl)cc1` the entry was “inactive”. The same measure, in the same setting: the entry for `CC(C)(C)c1ccccc1` is “inactive”.

Turning to `O=C1c2c(O)cccc2Cc2cccc(O)c21`, the concentration at half-maximal activity (AC50) is 1.22 µM (active).
